# Source: paper PMC9928087, “Plasmids manipulate bacterial behaviour through translational regulatory crosstalk”
# Residue numbers refer to the chain shown, from its start.
# Experiments:
# RsmQ [1] = target: T1, RsmQ (Pseudomonas fluorescens SBW25 plasmid …, UniProt UPI00015066B5 1-62); assay: SPR (ReDCaT); 100 nM protein; HBS-EP+ (10 mM HEPES, 150 mM NaCl, 3 mM EDTA, 0.05% v/v Tween 20, pH 7.4), 20 C, Biacore 8K, ReDCaT SA chip; high values mean tight binding; conditions: protein: recombinant, tags: C-terminal TEV site + 6xHis, chain copies: 2
# T1 sequence: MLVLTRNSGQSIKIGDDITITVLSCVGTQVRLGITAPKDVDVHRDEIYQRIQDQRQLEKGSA
# RsmQ [2] = target: T1, RsmQ; assay: SPR (ReDCaT); HBS-EP+ (10 mM HEPES, 150 mM NaCl, 3 mM EDTA, 0.05% v/v Tween 20, pH 7.4), 20 C, Biacore 8K, ReDCaT SA chip; high values mean tight binding; conditions: protein: recombinant, tags: C-terminal TEV site + 6xHis, chain copies: 2
# RsmQ H43A = target: T2, RsmQ H43A (Pseudomonas fluorescens SBW25 plasmid …, UniProt UPI00015066B5 1-62, H43A); assay: SPR (ReDCaT); 100 nM protein; HBS-EP+ (10 mM HEPES, 150 mM NaCl, 3 mM EDTA, 0.05% v/v Tween 20, pH 7.4), 20 C, Biacore 8K, ReDCaT SA chip; high values mean tight binding; conditions: protein: recombinant; tags: C-terminal TEV site + 6xHis; chain copies: 2; structured_DNA
# T2 sequence: T1 sequence with H43A
# RsmQ R44A = target: T3, RsmQ R44A (Pseudomonas fluorescens SBW25 plasmid …, UniProt UPI00015066B5 1-62, R44A); assay: as above; conditions: protein: recombinant; tags: C-terminal TEV site + 6xHis; chain copies: 2; structured_DNA
# T3 sequence: T1 sequence with R44A
# RsmE = target: T4, RsmE (Pseudomonas fluorescens SBW25, UniProt A0ACA7PAD1 1-74); assay: as above; conditions: protein: recombinant; tags: His tag (pET28a NdeI/XhoI); chain copies: 2; structured_DNA
# T4 sequence: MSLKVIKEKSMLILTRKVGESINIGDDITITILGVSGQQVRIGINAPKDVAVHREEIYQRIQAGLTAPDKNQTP
# RsmQ [3] = target: T1, RsmQ; assay: SPR (ReDCaT); 100 nM protein, run beside RsmE; HBS-EP+ (10 mM HEPES, 150 mM NaCl, 3 mM EDTA, 0.05% v/v Tween 20, pH 7.4), 20 C, Biacore 8K, ReDCaT SA chip; high values mean tight binding; conditions: protein: recombinant; tags: C-terminal TEV site + 6xHis; chain copies: 2; structured_DNA
sequence,measurement,setting,value
CAAGGAGACAGAGCAACAGGA,binding signal,RsmQ [1]; ssDNA,3.14 ± 0.795 %Rmax
CAGGAAAGGACAGAGCACGGA,binding signal,RsmQ [1]; ssDNA,10.1 ± 0.715 %Rmax
TTCATCAGGATGATGAAAAGGAATAC,binding signal,RsmQ [2]; ssDNA,80.5 ± 1.97 %Rmax
CCGCGCACTGAAGCGCAAAC,binding signal,RsmQ [1]; structured_DNA,1.69 ± 0.298 %Rmax
CCGCGCACGGAAGCGCAACGGAAC,binding signal,RsmQ [1]; structured_DNA,70 ± 0.746 %Rmax
same,binding signal,RsmQ H43A,51.14 ± 0.26 %Rmax
same,binding signal,RsmQ R44A,38.8 ± 0.461 %Rmax
CCGCGCATGGAAGCGCAAAC,binding signal,RsmQ [1]; structured_DNA,113.5 ± 0.537 %Rmax
same,binding signal,RsmE,30.1 ± 0.204 %Rmax
same,binding signal,RsmQ [3],107 ± 6.88 %Rmax
CCGCGCAGGGAAGCGCAAAC,binding signal,RsmQ [1]; structured_DNA,106.2 ± 0.739 %Rmax
same,binding signal,RsmE,47.5 ± 0.0552 %Rmax
same,binding signal,RsmQ [3],90.1 ± 4.07 %Rmax
CTGCCAGGATGGCGGAGTGAAATGG,binding signal,RsmQ [2]; ssDNA,16.2 ± 1.37 %Rmax
CAGGAACGGACAGAGC,binding signal,RsmQ [1]; ssDNA,6.27 ± 1.5 %Rmax
CCGCGCCGGAAGCGCAGGAAC,binding signal,RsmQ [1]; structured_DNA,28.8 ± 0.617 %Rmax
same,binding signal,RsmQ H43A,12.8 ± 0.157 %Rmax
same,binding signal,RsmQ R44A,3.8 ± 0.253 %Rmax
CCGCGCACGAAGCGCAAAC,binding signal,RsmQ [1]; structured_DNA,24.9 ± 0.641 %Rmax
CCGCGCACGGAAGCGCAAAC,binding signal,RsmQ [1]; structured_DNA,68.3 ± 0.752 %Rmax
same,binding signal,RsmQ H43A,50.72 ± 0.382 %Rmax
same,binding signal,RsmQ R44A,41.38 ± 0.372 %Rmax
same,binding signal,RsmE,-4.31 ± 0.212 %Rmax
same,binding signal,RsmQ [3],49.1 ± 0.724 %Rmax
CCGCGCCCGGAAGCGCAAAC,binding signal,RsmQ [1]; structured_DNA,7.21 ± 0.838 %Rmax
CCATCAAGGAACGATGGTTCGAAGG,binding signal,RsmQ [2]; ssDNA,11.7 ± 0.382 %Rmax
GGAATACAGGGACTAGGGAAAAAAT,binding signal,RsmQ [2]; ssDNA,3.83 ± 1.08 %Rmax
AATGTCGCAGGATGCGATTCATCAG,binding signal,RsmQ [2]; ssDNA,62.7 ± 2.27 %Rmax
ATGGACGTCGCGCAGGAAGCGCAAA,binding signal,RsmQ [2]; structured_DNA,83.5 ± 1.31 %Rmax
GCCCTGTGTCCACGGATTGGCACAA,binding signal,RsmQ [2]; structured_DNA,82.5 ± 1.12 %Rmax
CCGCGCTCGGAAGCGCAAAC,binding signal,RsmQ [1]; structured_DNA,4.59 ± 0.514 %Rmax
CAGGACAGGACAGAGC,binding signal,RsmQ [1]; ssDNA,4.87 ± 0.902 %Rmax
CCGCGCAGGAAGCGCAAAC,binding signal,RsmQ [1]; structured_DNA,94.4 ± 1.28 %Rmax
same,binding signal,RsmQ H43A,43.9 ± 0.798 %Rmax
same,binding signal,RsmQ R44A,22.1 ± 0.676 %Rmax
same,binding signal,RsmQ [3],98.6 ± 6.21 %Rmax
GCAACAACACGGACACGTAGGATT,binding signal,RsmQ [2]; ssDNA,3.78 ± 1.57 %Rmax
